Hits are enriched below; roughly 1.8% of the tested compounds scored in any of these assays.
TSHR antagonist: antagonists of human thyroid stimulating hormone receptor | P16473 | TSHR-expressing cells, TSH-stimulated cAMP HTRF, 2 h; stronger effect = lower value | activity change, negative = inhibition, % at 11.5 µM | 330,000 compounds, 0.2% hits;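 active = activity change below a set negative limit, meaning inhibition stronger than a set level, cut at about -70% in these data; inconclusive = activity change between two set negative limits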; also: % is scaled to controls: 0 for no effect and ±100 for the full control effect
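Competitive HTRF cAMP read-out (cryptate anti-cAMP antibody, cAMP-d2; 30 min, room temperature) in freshly harvested TSHR cells. Compounds added before TSH at EC80 (4nM final), followed by 2 hours' incubation at 37 deg C.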
PTHR1 agonist: activates the human parathyroid hormone receptor PTHR1. AID 743266. HEK293 GP2 PTHR1 cells, GloSensor cAMP luminescence, 1 h. 410,000 compounds, 0.075% hits. Potency, µM (top dose mostly 115 µM), for the others: at the highest dose activation, usual class: activators; also: potency is read from the fitted curve at half-maximal effect; nearly all actives have a fitted effect of over 55% in size
Target sequence (Q03431 whole entry, looked up): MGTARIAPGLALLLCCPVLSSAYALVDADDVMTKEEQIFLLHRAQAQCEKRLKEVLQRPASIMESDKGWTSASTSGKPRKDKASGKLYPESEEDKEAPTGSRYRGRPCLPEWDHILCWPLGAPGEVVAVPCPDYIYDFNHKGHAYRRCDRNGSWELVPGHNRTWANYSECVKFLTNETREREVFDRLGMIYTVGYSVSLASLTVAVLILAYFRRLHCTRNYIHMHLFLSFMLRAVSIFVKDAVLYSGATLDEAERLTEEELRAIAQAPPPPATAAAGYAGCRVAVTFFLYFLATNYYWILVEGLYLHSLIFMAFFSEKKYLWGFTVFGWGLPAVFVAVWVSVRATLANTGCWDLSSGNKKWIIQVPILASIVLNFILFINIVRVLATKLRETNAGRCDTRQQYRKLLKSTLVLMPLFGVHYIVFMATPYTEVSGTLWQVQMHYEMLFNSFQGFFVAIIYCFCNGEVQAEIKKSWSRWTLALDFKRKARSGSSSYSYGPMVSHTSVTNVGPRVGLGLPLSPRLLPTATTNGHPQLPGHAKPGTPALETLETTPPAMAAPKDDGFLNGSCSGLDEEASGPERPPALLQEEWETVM
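HEK-293-derived GP2 cells expressing PTHR1 and a GloSensor cAMP reporter, 3,000/well, plated overnight, given luciferin plus IBMX (each 0.5 mM as added) for 1 h at 37 °C, then compound for 1 h at 37 °C. Luminescence was read after 15 min at room temperature.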
GLP1R cytotox: cytotoxicity counter-screen for GLP-1 receptor inverse agonists; Potency, µM (highest dose often 38.3 µM), for inactives: at the highest dose activity change, negative = inhibition, hits mostly inhibitors; HEK293 cAMP-luciferase reporter cells, luminescence, 24 h; 410,000 compounds, 0.13% hits; AID 624418;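 also: loss of luciferase light is scored as toxicity; potency is read from the fitted curve at half-maximal effect; % is scaled to controls: 0 for no effect and ±100 for the full control effect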
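Compound-treated cells are incubated 24 hr at 37 deg C under 5% CO2 after a 12 hour attachment period, then luciferase detection reagent is added and luminescence is measured following 12 min at room temperature; lowered signal indicates toxicity.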
GLP-1R inv ag: GLP-1 receptor (human) inverse agonism; P43220; HEK293 GLP-1R CRE-luciferase, luminescence, 24 h; GLP-1R form is constitutively active; Potency, µM (highest dose often 38.3 µM), inactives show top-dose activity change, negative = inhibition, usual class: inhibitors; 410,000 compounds, 1.6% hits; AID 624417; also: potency is read from the fitted curve at half-maximal effect; % is scaled to controls: 0 for no effect and ±100 for the full control effect; nearly all actives have a fitted effect of over 55% in size
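Constitutively active GLP-1R drives a cAMP-responsive luciferase in stably transfected HEK293 cells; test compounds are added after overnight (12 h) attachment and left 24 hr, and signal loss in luminescence marks inhibition.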
GLP1R ag: agonists of human GLP-1 receptor. 380,000 compounds, 0.007% hits. Potency, µM (titrated, usually from 45.6 µM), for inactives: at the highest dose activation, most hits filed as activators. HEK293 GLP-1R CRE-luciferase, luminescence, 4-6 h; cells express a hypersensitive GLP-1R form; also: potency is read from the fitted curve at half-maximal effect; % of control where 0% means no effect
* marks the source's active call; other numbers are inactive results; i = inactive; ? = inconclusive; nt = no result shown; [ ] = another dose, or the depositor's remark. Unless noted, calls follow the shape of the dose curve; as a rule, active = well fitted curve in the direction sought with a large enough effect; inconclusive = small, poorly fitted or top-dose-only effect, or another doubt; inactive = no such curve, though single readings can be large; an effect the other way counts as inactive or inconclusive.

SMILES	TSHR antagonist	PTHR1 agonist	GLP1R cytotox	GLP-1R inv ag	GLP1R ag
COc1cccc2nc3c(C(=O)NCCN(C)C)cccc3cc12	nt	-24%	-1%	13µM*	-28%
COc1ccc(C2=Nn3c(nnc3-c3ccncc3)SC2)cc1OC	-15	i	4%	0%	?
Cc1ccc(CNC(=O)CCc2c(C)nc3nc(C)nn3c2C)cc1	nt	-61%	30%	0%	0%
Cc1ccc(C)c(N2C(=O)N(Cc3cccc(C(F)(F)F)c3)c3ccccc3S2(=O)=O)c1	nt	-38%	-6%	?	0%
Cc1cccc(C2c3[nH]c4ccccc4c3CCN2C(=O)Cc2nc(-c3ccccc3)n[nH]2)n1 (centres undefined)	4	-9%	-26%	11µM*	17%
Fc1ccccc1C1c2cccn2CCN1C(=S)Nc1ccc(Br)cc1 (centres undefined)	0	-5%	?	4.5µM*	-5%
Cc1noc(C)c1COc1ccccc1C(=O)N(C)CC(=O)Nc1ccc(Cl)c(Cl)c1	-16	-2%	-10%	10µM*	1%
S=C1NC=NC2N=CNC12 (centres undefined)	nt	nt	nt	nt	5%
COC(=O)c1sccc1S(=O)(=O)N(CC(=O)Nc1ccc(C)cc1)c1ccccc1	nt	i	-8%	?	nt
C#CC1(OC(C)=O)CCC2C3CCC4=CC(OC(C)=O)CCC4C3CCC21C (centres undefined)	nt	nt	nt	nt	1%
O=C(Nc1ncccc1O)c1cc2ccccc2o1	13	-38%	?	11µM*	-26%
Cc1ccc(NC(=O)CN(C)C(=O)c2ccccc2Sc2ccccc2C#N)cc1	4	-14%	-2%	?	8%
CN1CCN(c2ccc3c(c2)C2CC3CCN2C(=O)OCc2ccccc2)CC1 (centres undefined)	nt	i	0%	10µM*	30%
COc1ccc(S(=O)(=O)c2c(C(=O)c3ccc(C)c(C)c3)cnc3ccc(F)cc23)cc1	nt	i	-22%	?	nt
CCCn1c(NC(=O)c2ccc(C)cc2)nc2ccccc21	-7	i	-5%	?	-8%
COc1ccccc1NC(=O)CC1Sc2ccc(C(F)(F)F)cc2NC1=O (centres undefined)	nt	i	0%	1%	nt
CCCCc1ccc(NC(=O)c2cc(-c3ccc(C)c(F)c3)on2)cc1	nt	i	2%	3%	nt
CCCCN(CCCNC(=O)CN1N=C(c2ccccc2)CCC1=O)c1ccccc1	nt	i	-1%	10µM*	nt
CCc1ccc(CNC(=O)c2ccc3c(c2)c(C)c(C)n3Cc2ccccc2)cc1	nt	i	2%	10µM*	nt
Cc1cnc(NC(=O)c2ccc(OCC3CCCO3)cc2)s1 (centres undefined)	-4	-32%	2%	5µM*	-5%
CC12CCC(C(=O)n3c1nc1ccccc13)C2(C)C (centres undefined)	-4	?	22%	1.6µM*	7%
OCC1(O)OC[C@@H](O)[C@H](O)[C@@H]1O (some centres undefined)	nt	nt	nt	nt	2%
C[C@@H]1O[C@@]2(CS1)CN1CCC2CC1	nt	nt	nt	nt	-2%
O=C(Nc1cccc(Cl)c1)OCCOC(=O)Nc1cccc(Cl)c1	nt	i	?	10µM*	13%
O=C(Nc1ccc(Oc2ccccc2)cc1)C1CCN(S(=O)(=O)c2ccccc2)CC1	nt	-43%	-13%	?	nt
SMILES	TSHR antagonist	PTHR1 agonist	GLP1R cytotox	GLP-1R inv ag	GLP1R ag
S=c1nc2ccccc2c2nc(-c3ccccc3)[nH]n12	-14	i	0.89µM*	?	-3%
C=CCOC(=O)C1=C[C@@H](c2ccc(C(F)(F)F)cc2)[C@H](CCCO)[C@@H](OCC)O1	2	-2%	-67%	6.3µM*	13%
O=c1c2cnn(-c3ccccc3)c2nc(-c2cccs2)n1-c1ccc(Cl)cc1	3	-85%[57.5 µM]	-3%	3%	3%
Cc1cc(OC(C)C(=O)Nc2cccc(-c3nc4ccccc4o3)c2)cc(C)c1Cl (centres undefined)	nt	-19%	-7%	?	nt
O=C(NCc1ccc(Cl)cc1)c1ccncc1	3	-9%	-9%	24%	-2%
COCC(=O)OC/C(O)=C(\C#N)c1nc2ccccc2[nH]1	-7	i	?	5µM*	3%
O=C(c1ccccc1)c1ccc(N2CCN(C(=O)c3cccc(F)c3F)CC2)c(F)c1	?	-42%	0%	10µM*	2%
Cc1nnsc1C(=O)NNc1c(Cl)cccc1Cl	-6	-2%	-27%	?	6%
CC(C)(C)c1cc(C(=S)N2CCCC2)cc(C(C)(C)C)c1O	-24	i	4%	8.9µM*	6%
CC1=Nc2cc(C(=O)NCCCN3CCOCC3)ccc2Sc2c(C)ccc(C)c21	6	i	-18%	8.9µM*	10%
CC(C)=C1CCC(C)CC1=NNC(N)=S (centres undefined)	nt	-20%	?	?	5%
O=C(/C=C/c1ccc2c(c1)OCO2)Nc1cccnc1	-3	-43%	-15%	10µM*	-8%
CCCCN(CCCNc1ncnc2nc[nH]c12)c1ccccc1	-21	-35%	-9%	10µM*	-1%
Cc1c(N2C(=O)/C(=C/c3ccc(N(C)C)cc3)N(C)C2=S)c(=O)n(-c2ccccc2)n1C	nt	i	5.6µM*	?	9%
CCOC(=O)/C(=N/Nc1ccc(Br)cc1)N1CC(C)OC(C)C1 (centres undefined)	nt	-12%	-3%	2.5µM*	14%
Cc1nnc(N/N=C/c2ccccc2F)n1N	1	i	-15%	20%	5%
Cc1ccc(CNC(=O)CO/N=C/c2ccc(C(C)(C)C)cc2)cc1	-17	-61%	-21%	?	-3%
COc1cccc(CNC(=O)c2c(C)oc3nc(C)nc(N4CCOCC4)c23)c1	nt	-35%	3%	-8%	nt
COc1ccc(C(=O)Nc2oc(-c3ccccc3)c(-c3ccccc3)c2C#N)cc1	-21	-12%[57.5 µM]	-2%	?	-1%
[O-]/C(=C(\C(=S)Nc1ccc(SC(F)F)cc1)[n+]1ccccc1)c1cc(Cl)ccc1Cl	?	-33%	-11%	6.3µM*	11%
CCOc1ccc(NC(=O)c2cnccn2)cc1	6	i	-12%	?	-1%
Fc1ccc(C2c3[nH]c4ccccc4c3CCN2Cc2cccn2-c2ncccn2)cc1 (centres undefined)	2	-17%	-22%	11µM*	3%

Screening results (PubChem)
